Measured values from PubChem BioAssay (Tox21).
A number with no mark means an inactive call. A call without a number means that no potency is given here. Active and inactive are the calls of the source. The call rests on the fitted dose curve; in most records, active means well fitted curve in the direction sought with a large enough effect in the repeat runs; inconclusive means weak or mixed curves; inactive means flat fitted curve, though single readings scatter.

Assay: qHTS assay to test for compound auto fluorescence at 590 nm (red) in HepG2 cells (AID 720674)
Details: HepG2 autofluorescence, red 540/590 nm, 1 h; series mostly up to 91.3 µM
Description: U.S. Tox21 Program National Center for Advancing Translational Sciences [NCATS] NIH Chemical Genomics Center [NCGC] U.S. Environmental Protection Agency [EPA] National Institutes of Environmental Health Sciences [NIEHS] National Toxicology Program [NTP] U.S. Food and Drug Administration [FDA] Tox21 Assay Overview: Compound auto fluorescence often interferes with screening of the compound library against various biological targets and signaling pathways. Some of these compounds may have fluorophoric properties. Such properties may interfere with the assay outputs resulting in false positives and/or negatives. To decrease such complications and ensure the compound activities are relevant in terms of biological response, the Tox21 10K compound library was screened for auto fluorescence. From the fluorophores used as reporter signals in our screening assays, the auto fluorescence equivalencies of compounds against three fluorophores have been evaluated: Triamterene, Fluorescein and Rose Bengal sodium for blue, green and red fluorescence, respectively. The fluorescence intensities were measured using Excitation/Emission wavelengths at 405/460nm, 485/535nm and 540/590nm for blue, green and red labels, respectively. This assay includes the red fluorescence data.
Tox21 Assay Protocol Summary: 2,000 HepG2 cells in 5 uL of culture medium (MEM containing 10% FBS) per well were dispensed into black wall/clear bottom 1536-well plates using a Multidrop Combi Dispenser (ThermoFisher Scientific, Waltham, MA). The assay plates were incubated overnight at 37 C to allow cell attachment to the well bottom, followed by the transfer of 23 nL compound or DMSO vehicle by a pintool work station (Kalypsys , San Diego, CA). After the assay plates were incubated for 1 hr at 37 C and 5% CO2, fluorescence intensities in the assay plates were measured by an Envision (PerkinElmer, Shelton, CT) plate reader using three labels for measuring blue, green and red fluorescence at […] 460, 535 and 590 nm respectively.
For `CCCCCCCC`, the Potency was “inactive”. With `CCOc1ccc2ccccc2c1C(=O)N[C@@H]1C(=O)N2[C@@H]1SC(C)(C)[C@@H]2C(=O)O` the fluorescence, relative to Rose Bengal was 0.528% [at 18.6 µM]. For `O=c1[nH]c(=O)n([C@H]2C[C@H](O)[C@@H](CO)O2)cc1F`, the Potency was “inactive”. With `CC[C@H](C)COC(=O)/C=C/c1ccc(N=Cc2ccc(OC)cc2)cc1` the Potency was “inactive”. With `OC[C@H]1O[C@H](O[C@H]2O[C@H](CO)[C@@H](O)[C@H](O)[C@H]2O)[C@H](O)[C@@H](O)[C@@H]1O` the Potency was “inactive”. In the case of `C=CC(C)(CCC=C(C)C)OC=O` (stereo not given), the Potency is reported as “inactive”. For `CCCC[P+](C)(CCCC)CCCC`, the Potency was “inactive”. With `Cc1nc(-c2ccc(Cl)cc2)oc1COC(C)(C)C(=O)O` the Potency was “inactive”. In the case of `CCC(C)n1ncn(-c2ccc(N3CCN(c4ccc(OC[C@H]5CO[C@](Cn6cncn6)(c6ccc(Cl)cc6Cl)O5)cc4)CC3)cc2)c1=O` (stereo not given in full), the Potency is reported as “inactive”. With `CC(C)NC[C@@H](O)COc1ccc(CC(N)=O)cc1` the Potency was “inactive”. In the case of `O=C(Nc1ccc2c(O)c(N=Nc3ccc(N=Nc4ccc(S(=O)(=O)O)cc4)cc3)c(S(=O)(=O)O)cc2c1)c1ccccc1`, the Potency is reported as “inactive”. For `O=S(=O)(O)c1ccc(Nc2nc(Nc3ccc(/C=C/c4ccc(Nc5nc(Nc6ccc(S(=O)(=O)O)cc6)nc(N(CCO)CCO)n5)cc4S(=O)(=O)O)c(S(=O)(=O)O)c3)nc(N(CCO)CCO)n2)cc1`, the Potency was “inactive”. With `O=C1OC2(c3ccc(O)cc3Oc3cc(O)ccc32)c2ccc(N=C=S)cc21` the Potency was “inactive”. With `O=c1oc2cc(O)ccc2c2oc3cc(O)ccc3c12` the Potency was “inactive”. `NC[C@H]1O[C@H](O[C@H]2[C@H](O[C@@H]3O[C@H](CO)[C@@H](O)[C@H]3O)C(O)[C@H](N)C[C@@H]2N)[C@H](N)[C@@H](O)[C@@H]1O` (stereo not given in full) gave a fluorescence, relative to Rose Bengal of -0.0462% [at 18.6 µM]. In the case of `O=C(O)Cc1ccccc1Nc1c(Cl)cccc1Cl`, the Potency is reported as “inactive”. With `Cc1ccc(N/N=c2\c(=O)cc/c(=N\Nc3ccc(S(=O)(=O)O)cc3)c2=O)c(C)c1` the Potency was “inactive”. With `OC1CCC(C2CCCCC2)CC1` (stereo not given) the Potency was “inactive”. For `C=CCn1c(=O)n(CC=C)c(=O)n(CC=C)c1=O`, the Potency was “inactive”. For `COc1cccc(OC)c1C(=O)O`, the Potency was “inactive”. In the case of `Cc1cccc(C(=O)O)c1O`, the Potency is reported as “inactive”. With `C#C[C@]1(O)CC[C@H]2[C@@H]3[C@H](C)CC4=C(CCC(=O)C4)[C@H]3CC[C@@]21C` the Potency was “inactive”. For `CCCCC/C=C\C/C=C\CCCCCCCC(=O)O`, the Potency was “inactive”. For `CCCCCCCCCCCCCC[N+](C)(C)Cc1ccccc1`, the Potency was “inactive”. In the case of `CC(C)(C)C1CCC(=O)CC1`, the Potency is reported as “inactive”. In the case of `Nc1ccc(NCCO)c([N+](=O)[O-])c1`, the Potency is reported as “inactive”. For `O=C1c2ccccc2C(=O)N1SC1CCCCC1`, the Potency was “inactive”. In the case of `CCN(CCN)c1cccc(C)c1`, the Potency is reported as “inactive”. In the case of `O=C(O)c1cc(=O)c2ccccc2o1`, the Potency is reported as “inactive”. With `COc1ccc(-c2coc3cc(O)ccc3c2=O)cc1` the Potency was “inactive”. In the case of `C[C@@H](O)[C@H](N)C(=O)O`, the Potency is reported as “inactive”. In the case of `Clc1ccnc(Cl)n1`, the Potency is reported as “inactive”. In the case of `CC(C)(C)c1csc(-c2cc3cc(OCc4ccccc4CC(=O)O)ccc3o2)n1`, the Potency is reported as “inactive”. In the case of `Cc1ccc(C(C)C)cc2c(C)ccc1-2`, the Potency is reported as “inactive”. For `C#CC1(O)CC[C@H]2[C@@H]3CCC4=CCCC[C@@H]4[C@H]3CC[C@@]21C` (stereo not given in full), the Potency was “inactive”. With `Oc1c(I)cc(Cl)c2cccnc12` the Potency was “inactive”. With `COc1cc(/C=C/c2ccccc2)oc(=O)c1` the Potency was “inactive”. For `C#C[C@]1(OC(C)=O)CC[C@H]2[C@@H]3CCC4=C/C(=N/O)CC[C@@H]4[C@H]3CC[C@@]21CC`, the Potency was “inactive”. For `Cc1cccc2cccnc12`, the Potency was “inactive”. For `C[Si](Cl)(c1ccccc1)c1ccccc1`, the Potency was “inactive”.
